Assay results taken from PubChem BioAssay (EPA / NIEHS).
Where a structure was tested more than once in an assay, its records may differ in their call. Calls of active or inactive are those of the source. The calls were made as follows: active = hit-call score of the fitted dose curve at least 0.9, where 1 is the maximum; inactive = score below 0.9.

What was measured:
[1] = read-out: Transforming growth factor beta 1 (TGFb1), TGFB1 (gene 7040); assay: BSK_BE3C_TGFb1: BioMAP Diversity Plus: BE3C Assay for Transforming growth factor beta 1 (TGFb1) Biomarker Activity (AID 2283036); conditions: primary human bronchial epithelial cells; actives raise or lower the signal
Procedure, shortened: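 ELISA readout of TGF-b1 from human lung bronchial epithelial primary cells, taken 24 h post-treatment. Gain or loss of signal fitted relative to DMSO baseline, with parallel SRB staining for overt cytotoxicity.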

[2] = read-out: Plasminogen activator inhibitor-1 (PAI1), SERPINE1 (gene 5054); assay: BSK_BE3C_PAI1: BioMAP Diversity Plus: BE3C Assay for Plasminogen activator inhibitor-1 (PAI1) Biomarker Activity (AID 2283037); conditions: primary human bronchial epithelial cells; actives raise or lower the signal
Procedure, shortened: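 PAI-1 was measured by ELISA in human primary bronchial epithelial cultures 24 h after chemical dosing, with cytotoxicity checked by SRB total-protein staining in parallel cultures. Activity was fitted in both directions relative to DMSO.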

[3] = read-out: urokinase plasminogen activator (uPA), PLAU (gene 5328); assay: BSK_BE3C_uPA: BioMAP Diversity Plus: BE3C Assay for urokinase plasminogen activator (uPA) Biomarker Activity (AID 2283038); conditions: primary human bronchial epithelial cells; actives raise or lower the signal
Procedure, shortened: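 Measured by ELISA: uPA from human primary bronchial epithelial cells 24 h after chemical treatment. Values derive from bidirectional curve fitting with DMSO serving as negative control. Total protein by SRB staining in parallel wells flagged overt cytotoxicity.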

[4] = read-out: Urokinase-type plasminogen activator receptor (uPAR), PLAUR (gene 5329); assay: BSK_BE3C_uPAR: BioMAP Diversity Plus: BE3C Assay for Urokinase-type plasminogen activator receptor (uPAR) Biomarker Activity (AID 2283039); conditions: primary human bronchial epithelial cells; actives raise or lower the signal
Procedure, shortened: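 uPAR levels were measured by ELISA after 24 h compound treatment of primary human bronchial epithelial cells, fitted in both directions relative to DMSO. Parallel SRB staining served as the cytotoxicity read-out.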

[5] = read-out: Interleukin-6 (IL6), IL6 (gene 3569); assay: BSK_CASM3C_IL6: BioMAP Diversity Plus: CASM3C Assay for Interleukin-6 (IL6) Biomarker Activity for (AID 2283040); conditions: primary human coronary artery smooth muscle cells; actives raise or lower the signal
[6] = read-out: Tissue plasminogen activator (tPA), PLAT (gene 5327); assay: BSK_BE3C_tPA: BioMAP Diversity Plus: BE3C Assay for Tissue plasminogen activator (tPA) Biomarker Activity (AID 2283041); conditions: primary human bronchial epithelial cells; actives raise or lower the signal
Procedure, shortened: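 tPA measured by ELISA 24 h after dosing human primary bronchial epithelial cells (BE3C system). Changes in either direction were fitted against DMSO. Parallel cultures were stained with SRB to flag overt cytotoxicity.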

[7] = read-out: Interleukin-8 (IL8), CXCL8 (gene 3576); assay: BSK_CASM3C_IL8: BioMAP Diversity Plus: CASM3C Assay for Interleukin-8 (IL8) Biomarker Activity (AID 2283042); conditions: primary human coronary artery smooth muscle cells; actives raise or lower the signal;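 also: IL-8 protein level quantified by ELISA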
[8] = read-out: Human Leukocyte Antigen - DR isotype (HLADR), HLA-DRA (gene 3122); assay: BSK_CASM3C_HLADR: BioMAP Diversity Plus: CASM3C Assay for Human Leukocyte Antigen - DR isotype (HLADR) Biomarker Activity (AID 2283043); conditions: primary human coronary artery smooth muscle cells; actives raise or lower the signal;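 also: cell-surface HLA-DR protein level quantified by ELISA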
[9] = read-out: Macrophage colony-stimulating factor (MCSF), CSF1 (gene 1435); assay: BSK_CASM3C_MCSF: BioMAP Diversity Plus: CASM3C Assay for Macrophage colony-stimulating factor (MCSF) Biomarker Activity (AID 2283044); conditions: primary human coronary artery smooth muscle cells; actives raise or lower the signal;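 also: M-CSF protein amount quantified by ELISA after 24 h exposure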
[10] = read-out: Low-density lipoprotein receptor (LDLR), LDLR (gene 3949); assay: BSK_CASM3C_LDLR: BioMAP Diversity Plus: CASM3C Assay for Low-density lipoprotein receptor (LDLR) Biomarker Activity (AID 2283045); conditions: primary human coronary artery smooth muscle cells; actives raise or lower the signal;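 also: LDLR protein level on the cell surface quantified by ELISA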

Measured: AC50

CC(C)CCCCCCOC(=O)c1ccc(C(=O)OCCCCCCC(C)C)c(C(=O)OCCCCCCC(C)C)c1
inactive: [1] | [2] | [3] | [4] | [5] | [6] | [7] | [8] | [9] | [10]

CN(C)c1ccc(N=NS(=O)(=O)O)cc1
inactive: [1] | [2] | [3] | [4] | [5] | [6] | [7] | [8] | [9] | [10]

O=C(O)c1cccc(Oc2ccccc2)c1
inactive: [1] | [2] | [3] | [4] | [5] | [6] | [7] | [8] | [9] | [10]

On1ccccc1=S
inactive: [7]
active: [1] 5.47 µM | [2] 3.45 µM | [3] 5.4 µM | [4] 9.61 µM | [5] 32.2 µM | [6] 3.55 µM | [8] 27.7 µM | [9] 33.7 µM | [10] 11.7 µM

CCCCCCCCCCCCc1ccccc1
inactive: [1] | [2] | [3] | [4] | [5] | [6] | [7] | [8] | [9] | [10]

O=C(O)CC(O)C(=O)O (configuration not stated)
inactive: [1] | [2] | [3] | [4] | [5] | [6] | [7] | [8] | [9] | [10]

O=C1CCC(N2C(=O)c3ccccc3C2=O)C(=O)N1 (configuration not stated)
inactive: [1] | [2] | [3] | [4] | [5] | [6] | [7] | [8] | [9] | [10]

CCOCCO
inactive: [1] | [2] | [3] | [4] | [5] | [6] | [7] | [8] | [9] | [10]

O=c1n(CC2CO2)c(=O)n(CC2CO2)c(=O)n1CC1CO1 (configuration not stated)
inactive: [2] | [3] | [4] | [5] | [6] | [7] | [9] | [10]
active: [8] 15.3 µM

CCOC(=O)COc1ccc2c(c1)CC(NCC(O)c1cccc(Cl)c1)CC2 (configuration not stated)
inactive: [2] | [4] | [5] | [6] | [7] | [8] | [9] | [10]
active: [3] 31.2 µM

O=C(O)CCN(C1(C(=O)NO)CCCC1)S(=O)(=O)c1ccc(Oc2ccc(F)cc2)cc1
inactive: [1] | [2] | [3] | [4] | [5] | [6] | [7] | [8] | [9] | [10]

CC(=O)c1ccc2c(c1)[C@H](NC(=O)c1ccc(F)cc1)[C@@H](O)C(C)(C)O2
inactive: [1] | [2] | [3] | [4] | [5] | [6] | [7] | [8] | [9] | [10]

COc1ccc(/C=C/S(=O)(=O)NC(=O)c2ccc(C)cc2Cl)cc1
inactive: [2] | [3] | [4] | [5] | [6] | [7] | [8] | [9] | [10]

Cn1cnc([N+](=O)[O-])c1Sc1ncnc2nc[nH]c12
active: [6] 6.7 µM | [8] 11.3 µM
inactive: [2] | [3] | [4] | [5] | [6] | [7] | [8] | [9] | [10]

C1N2CN3CN1CN(C2)C3
inactive: [2] | [3] | [4] | [5] | [6] | [7] | [8] | [9] | [10]

Clc1nc(Cl)c(Cl)c(Cl)c1Cl
inactive: [1] | [2] | [3] | [4] | [5] | [6] | [7] | [8] | [9] | [10]

CCN(C(=O)c1cc(C)cc(OC[C@H](C)Nc2ccncc2)c1)C(C)C
inactive: [1] | [2] | [3] | [4] | [5] | [6] | [7] | [8] | [9] | [10]

COc1ccc2sc(C(=O)Nc3nnn[nH]3)c(OC(C)C)c2c1
active: [1] 9.17 µM | [2] 12.9 µM | [3] 8.38 µM | [6] 13.9 µM | [7] 29.4 µM | [8] 13.3 µM | [9] 19.9 µM
inactive: [4] | [10]

O=C1CCCCCN1
inactive: [2] | [3] | [4] | [5] | [6] | [7] | [8] | [9] | [10]

CCn1nc(Cc2ccccc2)cc1C1CCN(C[C@H]2C[C@H](N(C)[C@@H](C(=O)O)C(C)C)C[C@@H]2c2cccc(F)c2)CC1
inactive: [2] | [3] | [4] | [5] | [6] | [7] | [8] | [9] | [10]

CN(C)c1ccc(Cc2ccc(N(C)C)cc2)cc1
inactive: [1] | [2] | [3] | [4] | [5] | [6] | [7] | [8] | [10]

CC1(C)C(=O)N(Br)C(=O)N1Br
inactive: [2] | [3] | [4] | [5] | [6] | [7] | [8] | [9] | [10]
